Where “and” joins values, the source holds several entries; their conditions need not be identical. Identical values can stand only once. In all, about 270,000 compounds went through this assay and about 5,800 (2.1%) were called active. Where a call stands in place of a potency, no number is given. Roughly 16% stayed inconclusive and do not appear here. This is one part of a sample in which actives are shown more often than they occur. Calls come from the whole dose curve; as a rule, active = well fitted inhibition curve with a large enough effect; inconclusive = small, poorly fitted or top-dose-only effect; inactive = flat fitted curve, though single readings scatter.
Potency is the fitted concentration of half-maximal effect.

In this test the target is Microtubule-associated protein tau (Homo sapiens) (UniProt P10636). Put plainly: qHTS for Inhibitors of Tau Fibril Formation, Thioflavin T Binding. Note: nearly all actives have a fitted effect of over 55% in size. The settings on record: recombinant tau K18 P301L (four-repeat tau fragment), heparin-induced fibrillization, ThT fluorescence; series mostly up to 57.4 µM. The text has this: NIH Molecular Libraries Probe Production Network [MLPCN]
Chain of Microtubule-associated protein tau (Homo sapiens) (P10636 561-689 P618L limits assumed): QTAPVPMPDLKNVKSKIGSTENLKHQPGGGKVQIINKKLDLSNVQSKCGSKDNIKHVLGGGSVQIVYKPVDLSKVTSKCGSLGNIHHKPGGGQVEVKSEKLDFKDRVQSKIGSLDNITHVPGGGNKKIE
NIH Chemical Genomics Center [NCGC]
Assay Provider: Carlo Ballatore, University of Pennsylvania
The microtubule-associated protein tau is an abundant protein in the axons of neurons that stabilizes microtubules. With its ability to modulate microtubule dynamics, tau contributes directly or indirectly, to key structural and regulatory cellular functions. Particularly important is the influence tau exerts on axonal transport, which allows signaling molecules, trophic factors and other essential cellular constituents to travel along the axons. Under pathological conditions, tau becomes sequestered into insoluble aggregates called neurofibrillary tangles. This phenomenon is believed to have pathological consequences by promoting axonal transport deficits that ultimately lead to synaptic dysfunction and neuronal loss. To identify inhibitors of tau aggregation, a heparin-induced tau fibril formation assay was used that employed a recombinantly expressed fragment of tau, K18 (Q242-E372), bearing a P301L mutation (Gustke et al. 1994; Hong et al. 1998). This assay monitors tau fibrillization by Thioflavin T (ThT) fluorescence.
Gustke, N., B. Trinczek, et al. (1994). "Domains of tau protein and interactions with microtubules." Biochemistry 33(32): 9511-22.
Hong, M., V. Zhukareva, et al. (1998).
Li, W. and V. M. Lee (2006).
von Bergen, M., S. Barghorn, et al. (2001). "Mutations of tau protein in frontotemporal dementia promote aggregation of paired helical filaments by enhancing local beta-structure." J Biol Chem 276(51): 48165-74.
NCGC Assay Protocol Summary:
For screening, 2 uL/well human K18 P301L (15 uM unlabeled and 0.24 uM Alexa 594-labeled tau, final concentrations) in reagent buffer (100 mM sodium acetate pH 7) was dispensed into black solid 1536-well plates (Grenier) using a solenoid-based dispenser. Following transfer of 23 nL compound or DMSO vehicle by a pin tool, 2 uL/well heparin (20 uM final concentration) in reagent buffer was added and the plate centrifuged 15 s at 1000 RPM. Plates were incubated 6 hr at 37 C and then 1 uL/well ThT (30 uM final concentration) was added. After a 1 hr ambient incubation, the plates were read by an Envision (Perkin Elmer) to monitor ThT fluorescence (450/8 nm excitation and 510/23 nm emission).
Keywords: NIH Roadmap, MLPCN, MLI, MLSMR, NCGC, qHTS, tau, tauopathies, Alzheimer's disease, fibril, neurodegeneration, aggregation
In general terms: qHTS replaces the single test concentration by a dilution series.
Take `CCOc1cccc(=NC2CCCCC2)c2c(C)[nH]c(C)c12`: the Potency is 8.91 µM (active).

With `Cc1ccc(CN2CCCC(C(=O)c3ccc4c(c3)OCO4)C2)cc1C` (stereo not given), the Potency result is “inactive”.

On to `Cc1ncsc1CCCl`, for which the Potency result was “inactive”.

For `CCOC(=O)C1(CCc2ccccc2)CCN(Cc2ccco2)CC1`, the Potency result was “inactive”.

Take `CN1C2CC3CC1C(O3)C2O` (stereo not given): the Potency result was “inactive”.

Regarding `O=C(O)C1C2CCC(O2)C1C(=O)O` (stereo not given), the Potency entry was “inactive”.

For the compound `CC/C(=N\NC(=O)c1ccccc1O)c1c(O)n(Cc2ccccc2)c(=O)[nH]c1=O`, the Potency was 22.4 µM (active).

With `CCC(C)n1c(O)c(/C=N/Nc2nc3c(c(=O)n(C)c(=O)n3C)n2C)c(=O)[nH]c1=S` (stereo not given), the Potency is 11.2 µM (active).

For the compound `CCN(CC)CCOC(=O)c1cc2cc(COC)ccc2o1`, the Potency entry was “inactive”.

As for `Cn1c(O)c(C=Nc2ccc3c(c2)CCC3)c(=O)n(C)c1=O`, the Potency entry is “inactive”.

As to `CN(C)CC1CCCCC1OC(=O)c1ccc(Cl)c(Cl)c1` (stereo not given), the Potency result is “inactive”.

As to `COC(=O)c1ccc2[se]c(CC3CCCCC3)c(I)c2c1`, the Potency result was “inactive”.

`Cc1ccc(-n2c(/C=C/c3cccc(C(F)(F)F)c3)nc3ccccc3c2=O)cc1`: the Potency entry was “inactive”.

For the compound `CC[C@]1(O)C(=O)OCc2c1cc1n(c2=O)Cc2cc3ccccc3nc2-1`, the Potency result was “inactive”.

As to `CCCCCCCCCCCCn1ccc(=N)cc1`, the Potency result was “inactive”.

For `CN(C)c1nc(N(C)C)nc(N(C#N)CCCl)n1`, the Potency result is “inactive”.

Turning to `CCCCC(=O)N/N=C/c1c(O)n(CC)c(=S)n(CC)c1=O`, the Potency result is “inactive”.

Regarding `CN1CCN(Cc2ccc(OC(F)(F)F)cc2)CC1`, the Potency result is “inactive”.

`CC(C)(C)c1ccc(CN2C(=O)CN=C(c3ccccc3)c3ccccc32)cc1`: the Potency entry was “inactive”.

With `O=C1NC(=O)N(c2ccccc2)C(=O)/C1=C/c1ccc([N+](=O)[O-])s1`, the Potency is 14.1 µM (active).

In the case of `CC(=O)c1c(O)c(C)c(O)c(Cc2c(O)c3c(c(C(=O)/C=C\c4ccccc4)c2O)OC(C)(C)C=C3)c1O`, the Potency was 15.8 µM (active).

As to `Cc1nn(Cc2ccccc2Cl)c(Cl)c1C(=O)OC(C(=O)NC(N)=O)C(C)C` (stereo not given), the Potency entry was “inactive”.

With `CCCN(C/C=C/I)C1CCc2ccc(O)cc2C1` (stereo not given), the Potency result is “inactive”.

For `N[C@@H](Cc1c[nH]c2ccccc12)c1nnc(SCc2c(F)cccc2Cl)o1`, the Potency entry was “inactive”.

Take `COc1ccc2[nH]cc(CCNCc3ccc(Br)cc3)c2c1`: the Potency entry was “inactive”.

`C=CCSSCC=C`: the Potency result is “inactive”.

Take `C1CC[C@H]([C@@]23C[C@H](C[C@H]4CCCN[C@H]42)[C@@H]2CCCCN2C3)NC1`: the Potency result is “inactive”.

`CC(=O)Oc1ccccc1C(=O)Nc1ncc([N+](=O)[O-])s1`: the Potency was 11.2 µM (active).

Turning to `Cc1nnc(NC(=O)c2cccn(Cc3cccc(F)c3)c2=O)s1`, the Potency entry is “inactive”.

As for `COc1cc(OC)cc(C2(C#N)CCN(C)CC2)c1`, the Potency entry is “inactive”.

As to `CC1=CC(=O)C2=C(C)C[C@H](O)[C@H]3[C@H](C)C(=O)O[C@@H]3C12` (stereo not given in full), the Potency entry is “inactive”.

With `O=C(OCCN1CCOCC1)C1(c2ccccc2)CCCC1`, the Potency entry was “inactive”.

With `CC[N+](C)(CC)CCC[n+]1c(-c2ccccc2)c2cc(N)ccc2c2ccc(N)cc21`, the Potency is 1.26 µM (active).

As to `COc1cccc(-c2nc3ccc(N4CCN(C)CC4)cc3[nH]2)c1`, the Potency entry is “inactive”.

Regarding `Cc1ccc2c(c1)=C/C(=C\c1c(O)[nH]c(=O)[nH]c1=O)C(=O)N=2`, the Potency result is “inactive”.

With `C=CCN1CCC23c4c5ccc(O)c4O[C@H]2C(=O)CC[C@@]3(O)C1C5` (stereo not given in full), the Potency result is “inactive”.

As to `CCC1(C)CC(CCNCc2ccc(N(C)C)cc2)(c2ccc(F)cc2)CCO1` (stereo not given), the Potency entry was “inactive”.

Consider `CO[C@@H]1C[C@@H](C[C@H]2CC[C@H](C)[C@@H]([C@@H](C)C(=O)O)O2)O[C@]2(O[C@](C)([C@H]3CC[C@@](C)(C4OC([C@H]5O[C@@](O)(CO)[C@H](C)C[C@@H]5C)C[C@@H]4C)O3)C[C@H]2C)[C@@H]1C` (stereo not given in full), for which the Potency result is “inactive”.

For the compound `CCOC(=O)C(O)(c1ccc(NC(=O)c2ccco2)c(OC)c1)C(F)(F)F` (stereo not given), the Potency entry was “inactive”.

Regarding `c1cc2c(cc1CCNC1CCCCCC1)OCO2`, the Potency result was “inactive”.

Regarding `CCCCC/C=C\C/C=C\C/C=C\C=C\[C@H](CCCC(=O)O)OO`, the Potency entry was “inactive”.

Turning to `NCCc1c[nH]c2ccc(O)cc12`, the Potency result was “inactive”.

On to `CC1=CC(=Cc2sc3ccccc3[n+]2C)C=C(C)O1`, for which the Potency is 15.8 µM (active).

Take `CCCCC/C=C\C/C=C\C/C=C\C/C=C\CCCCCC(=O)NCCO`: the Potency entry is “inactive”.

As for `CC1(C)Cc2c(C#N)c(N3CCNCC3)nc(-c3ccco3)c2CS1`, the Potency entry was “inactive”.

As to `CCN(CC)c1ccc([N+](=O)[O-])c2cccnc12`, the Potency is 11.2 µM (active).

For `CN1[C@@H]2CC[C@H]1CC(OC(=O)c1cc(Cl)cc(Cl)c1)C2` (stereo not given in full), the Potency entry is “inactive”.

On to `C[N+]1(C)CCOC(O)(c2ccc(-c3ccc(C4(O)C[N+](C)(C)CCO4)cc3)cc2)C1` (stereo not given), for which the Potency result was “inactive”.

As to `O=c1oc2ccccc2c(O)c1C(c1ccccc1O)c1c(O)c2ccccc2oc1=O`, the Potency result was “inactive”.

As for `CCCCN1C2CCC1CC(OC(c1ccc(F)cc1)c1ccc(F)cc1)C2` (stereo not given), the Potency entry is “inactive”.

For the compound `Cc1cccc2c3c(ccc12)C1=C(C(=O)C3=O)C(C)CO1` (stereo not given), the Potency was 7.94 µM (active).

For the compound `CCN1CC2C3CCC(C)(O3)C2C1` (stereo not given), the Potency entry is “inactive”.

With `COC(=O)N(c1ccc(OC)cc1)P1(=S)OCCC(C)O1` (stereo not given), the Potency was 28.2 µM (active).

As for `N#Cc1c(Cl)c(Cl)c(Cl)c(C#N)c1Cl`, the Potency is 2.24 µM (active).

Consider `COc1ccccc1N=Nc1c(O)[nH]c(=S)[nH]c1=O`, for which the Potency is 12.6 µM (active).

Consider `Cc1cccc(N2C(=O)NC(=O)/C(=C\c3cnn(-c4ccccc4)c3)C2=O)c1`, for which the Potency entry is “inactive”.

Take `O=C1NC(=O)C(CCc2ccccn2)(Cc2cccc(Cl)c2Cl)C(=O)N1c1ccc(Br)cc1` (stereo not given): the Potency result is “inactive”.

As to `COc1cccc(N2C(=O)NC(=O)/C(=C\c3ccc([N+](=O)[O-])s3)C2=O)c1`, the Potency was 14.1 µM (active).

Take `Cc1nc2ccccn2c1P(=S)(N1CCCCC1)N1CCCCC1`: the Potency entry is “inactive”.

Consider `c1ccc2sc(SNC3CCCCC3)nc2c1`, for which the Potency result is “inactive”.

`O=C(c1cc2nc(-c3ccccc3)cc(-c3ccccc3)n2n1)N1CCC2(CC1)OCCO2`: the Potency entry is “inactive”.

Take `Cc1ccc(NC(=O)N(Cc2ccc3c(c2)OCO3)C2CCN(Cc3ccccc3)CC2)cc1F`: the Potency entry is “inactive”.

Consider `CC1=C(C(=O)Nc2ccccc2)SCCO1`, for which the Potency result was “inactive”.

On to `C=CCN1CCC2(C)c3cc(O)ccc3CC1[C@@H]2C` (stereo not given in full), for which the Potency result was “inactive”.

Consider `O=C(NC(c1ccc(Cl)cc1)P(=O)(Oc1ccccc1)Oc1ccccc1)OCc1ccccc1` (stereo not given), for which the Potency entry was “inactive”.

Take `Cc1ccc(Cn2c(C)c3cnn(CC(=O)N4CCC5(CC4)OCCO5)c(=O)c3c2C)cc1`: the Potency entry is “inactive”.

On to `C[C@@]12CCC3C(CC[C@@H]4CC(O)CC[C@@]34C)C1CCC2O` (stereo not given in full), for which the Potency entry is “inactive”.

In the case of `COc1ccccc1N=C1SCCCN1C`, the Potency entry is “inactive”.

Consider `Cc1ccc(Cn2nnnc2CN2CCC(n3nnc4ccccc43)CC2)cc1`, for which the Potency entry was “inactive”.

In the case of `N[C@H](C(=O)O)c1cc(=O)[nH]o1`, the Potency entry is “inactive”.

As for `O=C(COc1ccc2ccccc2c1)N1CCN(Cc2ccncc2)CC1`, the Potency entry is “inactive”.

Turning to `N#CC(C#N)=Cc1cc(O)c(O)c([N+](=O)[O-])c1`, the Potency is 10 µM (active) and 17.8 µM (active).

Take `CCC(=NCc1ccco1)c1c(O)n(Cc2ccccc2)c(=O)[nH]c1=O`: the Potency entry was “inactive”.

As for `CCC(=NCCc1ccccc1)c1c(O)n(C2CCCCC2)c(=O)[nH]c1=O`, the Potency entry was “inactive”.

Regarding `CCOCCc1c(O)[nH]c(=S)[nH]c1=O`, the Potency entry is “inactive”.

Take `CC(C)Oc1cccc(C(=O)C2CCCN(C3CCOCC3)C2)c1` (stereo not given): the Potency result was “inactive”.

Take `CCCCCCCCc1[se]c2ccccc2c1Br`: the Potency result is “inactive”.

As to `O=C(OCC1O[C@@H](OC(=O)c2cc(O)c(O)c(O)c2)[C@@H](OC(=O)c2cc(O)c(O)c(O)c2)[C@@H](OC(=O)c2cc(O)c(O)c(O)c2)[C@@H]1OC(=O)c1cc(O)c(O)c(O)c1)c1cc(O)c(O)c(O)c1` (stereo not given in full), the Potency is 11.2 µM (active).

Regarding `CC(=O)c1c(O)c(C)c(O)c(Cc2c(O)c3c(c(C(=O)/C=C/c4ccccc4)c2O)OC(C)(C)C=C3)c1O`, the Potency was 15.8 µM (active) and 17.8 µM (active) and 12.6 µM (active).

With `COC1CC(OC2CC[C@@]3(C=O)C4CC[C@]5(C)C(C6=CC(=O)OC6)CC[C@@]5(O)C4CC[C@]3(O)C2)OC(C)C1O` (stereo not given in full), the Potency entry is “inactive”.

Turning to `c1ccc(C2NCc3ccccc3-n3cccc32)cc1` (stereo not given), the Potency entry is “inactive”.

In the case of `CN(C)[C@@H]1C(=O)C(C(N)=O)=C(O)[C@@]2(O)C(=O)C3=C(O)c4c(O)cccc4[C@@](C)(O)C3CC12` (stereo not given in full), the Potency result is “inactive”.

In the case of `COc1c(O)ccc2c1-c1c3c(cc4c1C(C2)N(C)CC4)OCO3` (stereo not given), the Potency result was “inactive”.

Take `CC[C@@H]1CN2CC[C@@H]1C[C@H]2[C@H](O)c1ccnc2ccc(OC)cc12`: the Potency result is “inactive”.

Regarding `COc1ccccc1-c1[se]c2ccccc2c1I`, the Potency entry is “inactive”.

These data come from PubChem BioAssay AID1460 (National Center for Advancing Translational Sciences (NCATS), 2008).
